Measurements from PubChem BioAssay AID1159580 (chemical genetic matrix, 2015).
Values joined by “and” are separate entries in the source; they are usually repeats but may differ in a detail not shown here. Equal values may be shown once. Hit rate of the full screen: of about 5,500 compounds, about 2,000 (36%) were called active. About 18% were inconclusive and are not listed. Rule as the data show it: active = normalized growth mostly below about 0.91 (no sharp cut-off); inconclusive = no clear call, values can overlap the other calls; inactive = mostly above about 0.92. This is one part of the list.

Assay: chemical genetic growth profiling, strain panel (AID 1159580);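 also: tested at 20 µM; growth read once vehicle control cultures reached saturation at 30 °C; 1 = growth at the plate median or of vehicle wells; lower values mean less growth of the strain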
Settings: S. cerevisiae deletion strains, growth OD

Question: Which normalized growth (locus YAL013W, strain DEP1, stronger effect = lower value) does the source give for `COc1ccc(C(=O)c2ccccc2O)c(O)c1` here?
Answer: 0.91 (inactive)

Question: And the normalized growth (locus YAL021C, strain ccr4, stronger effect = lower value)?
Answer: 0.992 (inactive)

Question: And the normalized growth (locus YAL026C, strain drs2, stronger effect = lower value)?
Answer: 0.815 (active)

Question: What about the normalized growth (locus YAL030W, strain snc1, stronger effect = lower value) of the same molecule?
Answer: 0.894 (active)

Question: What about the normalized growth (locus YBL061C, strain skt5, stronger effect = lower value) of the same molecule?
Answer: 0.818 (active)

Question: And the normalized growth (locus YBR009C, strain hhf1, stronger effect = lower value)?
Answer: 0.806 (active)

Question: And the normalized growth (locus YBR021W, strain FUR4, stronger effect = lower value)?
Answer: 0.817 (active)

Question: And the normalized growth (locus YBR023C, strain chs3, stronger effect = lower value)?
Answer: 0.867 (active)

Question: And the normalized growth (locus YBR171W, strain sec66, stronger effect = lower value)?
Answer: 0.823 (active)

Question: What about the normalized growth (locus YBR229C, strain ROT2, stronger effect = lower value) of the same molecule?
Answer: 0.95 (inactive)

Question: What about the normalized growth (locus YBR231C, strain swc5, stronger effect = lower value) of the same molecule?
Answer: 0.887 (active)

Question: What about the normalized growth (locus YBR279W, strain paf1, stronger effect = lower value) of the same molecule?
Answer: 0.902 (active)

Question: And the normalized growth (locus YCL011C, strain gbp2, stronger effect = lower value)?
Answer: 0.876 (active)

Question: What about the normalized growth (locus YCL016C, strain dcc1, stronger effect = lower value) of the same molecule?
Answer: 0.905 (active)

Question: What about the normalized growth (locus YCL029C, strain bik1, stronger effect = lower value) of the same molecule?
Answer: 0.929 (inactive)

Question: And the normalized growth (locus YCL061C, strain MRC1, stronger effect = lower value)?
Answer: 0.888 (active)

Question: And the normalized growth (locus YCL069W, strain vba3, stronger effect = lower value)?
Answer: 0.869 (active)

Question: What about the normalized growth (locus YCR088W, strain abp1, stronger effect = lower value) of the same molecule?
Answer: 0.888 (active)

Question: What about the normalized growth (locus YDL005C, strain med2, stronger effect = lower value) of the same molecule?
Answer: 0.918 (inactive)

Question: And the normalized growth (locus YDL035C, strain GPR1, stronger effect = lower value)?
Answer: 0.962 (inactive)

Question: And the normalized growth (locus YDL040C, strain nat1, stronger effect = lower value)?
Answer: 0.893 (active)

Question: And the normalized growth (locus YDL074C, strain BRE1, stronger effect = lower value)?
Answer: 0.845 (inactive)

Question: And the normalized growth (locus YDL101C, strain DUN1, stronger effect = lower value)?
Answer: 0.944 (inactive)

Question: What about the normalized growth (locus YDL134C, strain PPH21, stronger effect = lower value) of the same molecule?
Answer: 0.933 (inactive)

Question: What about the normalized growth (locus YDL185W, strain tfp1, stronger effect = lower value) of the same molecule?
Answer: 0.921 (inactive)

Question: And the normalized growth (locus YDL192W, strain arf1, stronger effect = lower value)?
Answer: 0.915 (active)

Question: And the normalized growth (locus YDR001C, strain nth1, stronger effect = lower value)?
Answer: 0.888 (active)

Question: What about the normalized growth (locus YDR069C, strain doa4, stronger effect = lower value) of the same molecule?
Answer: 0.912 (inactive)

Question: And the normalized growth (locus YDR101C, strain arx1, stronger effect = lower value)?
Answer: 0.949 (inactive)

Question: And the normalized growth (locus YDR137W, strain rgp1, stronger effect = lower value)?
Answer: 0.43 (active)

Question: And the normalized growth (locus YDR150W, strain NUM1, stronger effect = lower value)?
Answer: 0.961 (inactive)

Question: What about the normalized growth (locus YDR159W, strain sac3, stronger effect = lower value) of the same molecule?
Answer: 0.757 (active)

Question: What about the normalized growth (locus YDR162C, strain NBP2, stronger effect = lower value) of the same molecule?
Answer: 0.926 (inactive)

Question: And the normalized growth (locus YDR195W, strain ref2)?
Answer: 1.2 [resistant] (active)

Question: What about the normalized growth (locus YDR297W, strain sur2, stronger effect = lower value) of the same molecule?
Answer: 0.878 (active)

Question: What about the normalized growth (locus YDR318W, strain mcm21, stronger effect = lower value) of the same molecule?
Answer: 0.91 (active)

Question: What about the normalized growth (locus YDR334W, strain swr1, stronger effect = lower value) of the same molecule?
Answer: 0.89 (active)

Question: What about the normalized growth (locus YDR335W, strain msn5, stronger effect = lower value) of the same molecule?
Answer: 0.889 (active)

Question: And the normalized growth (locus YDR388W, stronger effect = lower value)?
Answer: 0.92 (active)

Question: And the normalized growth (locus YDR392W, strain spt3, stronger effect = lower value)?
Answer: 0.417 (active)

Question: And the normalized growth (locus YDR502C, strain sam2, stronger effect = lower value)?
Answer: 0.871 (active)

Question: And the normalized growth (locus YEL003W, strain gim4, stronger effect = lower value)?
Answer: 0.83 (active)

Question: And the normalized growth (locus YEL037C, strain rad23, stronger effect = lower value)?
Answer: 0.874 (active)

Question: What about the normalized growth (locus YEL061C, strain CIN8 (second series), stronger effect = lower value) of the same molecule?
Answer: 0.874 (active)

Question: What about the normalized growth (locus YEL061C, strain CIN8, stronger effect = lower value) of the same molecule?
Answer: 0.952 (inactive)

Question: And the normalized growth (locus YER015W, strain faa2, stronger effect = lower value)?
Answer: 0.876 (active)

Question: And the normalized growth (locus YER016W, strain bim1, stronger effect = lower value)?
Answer: 0.883 (active)

Question: And the normalized growth (locus YER110C, stronger effect = lower value)?
Answer: 0.913 (inactive)

Question: What about the normalized growth (locus YER111C, strain swi4, stronger effect = lower value) of the same molecule?
Answer: 0.885 (active)

Question: And the normalized growth (locus YER155C, strain BEM2 (second series), stronger effect = lower value)?
Answer: 0.444 (active)

Question: What about the normalized growth (locus YER155C, strain BEM2, stronger effect = lower value) of the same molecule?
Answer: 0.949 (inactive)

Question: And the normalized growth (locus YER167W, strain BCK2, stronger effect = lower value)?
Answer: 0.951 (inactive)

Question: And the normalized growth (locus YFR010W, strain ubp6, stronger effect = lower value)?
Answer: 0.902 (inactive)

Question: And the normalized growth (locus YGL078C, strain dbp3, stronger effect = lower value)?
Answer: 0.947 (inactive)

Question: And the normalized growth (locus YGL086W, strain mad1, stronger effect = lower value)?
Answer: 0.932 (inactive)

Question: What about the normalized growth (locus YGL167C, strain pmr1, stronger effect = lower value) of the same molecule?
Answer: 0.843 (active)

Question: And the normalized growth (locus YGL173C, strain kem1, stronger effect = lower value)?
Answer: 0.817 (active)

Question: And the normalized growth (locus YGL227W, strain vid30, stronger effect = lower value)?
Answer: 0.879 (active)

Question: And the normalized growth (locus YGL240W, strain doc1, stronger effect = lower value)?
Answer: 0.734 (active)

Question: What about the normalized growth (locus YGL248W, strain PDE1, stronger effect = lower value) of the same molecule?
Answer: 0.876 (active)

Question: And the normalized growth (locus YGL253W, strain hxk2, stronger effect = lower value)?
Answer: 0.799 (active)

Question: What about the normalized growth (locus YGR078C, strain PAC10, stronger effect = lower value) of the same molecule?
Answer: 0.903 (inactive)

Question: What about the normalized growth (locus YGR135W, strain pre9, stronger effect = lower value) of the same molecule?
Answer: 0.822 (active)

Question: What about the normalized growth (locus YGR229C, strain SMI1, stronger effect = lower value) of the same molecule?
Answer: 0.894 (inactive)

Question: And the normalized growth (locus YGR252W, strain gcn5, stronger effect = lower value)?
Answer: 0.751 (active)

Question: And the normalized growth (locus YHR013C, strain ard1, stronger effect = lower value)?
Answer: 0.725 (active)

Question: What about the normalized growth (locus YHR027C, strain rpn1, stronger effect = lower value) of the same molecule?
Answer: 0.883 (active)

Question: And the normalized growth (locus YHR030C, strain SLT2, stronger effect = lower value)?
Answer: 0.922 (inactive) and 0.947 (inactive)

Question: And the normalized growth (locus YHR079C, strain IRE1 (second series), stronger effect = lower value)?
Answer: 0.932 (inactive)

Question: What about the normalized growth (locus YHR079C, strain IRE1, stronger effect = lower value) of the same molecule?
Answer: 0.957 (inactive)

Question: What about the normalized growth (locus YHR094C, strain hxt1, stronger effect = lower value) of the same molecule?
Answer: 0.933 (inactive)

Question: What about the normalized growth (locus YHR129C, strain ARP1, stronger effect = lower value) of the same molecule?
Answer: 0.949 (inactive)

Question: And the normalized growth (locus YHR142W, strain chs7, stronger effect = lower value)?
Answer: 0.722 (active)

Question: What about the normalized growth (locus YHR200W, strain rpn10, stronger effect = lower value) of the same molecule?
Answer: 0.937 (inactive)

Question: What about the normalized growth (locus YIL066C, strain RNR3, stronger effect = lower value) of the same molecule?
Answer: 0.946 (inactive)

Question: And the normalized growth (locus YIL073C, strain SPO22, stronger effect = lower value)?
Answer: 0.84 (inactive)

Question: And the normalized growth (locus YIL125W, strain kgd1, stronger effect = lower value)?
Answer: 0.943 (inactive)

Question: And the normalized growth (locus YIR030C, strain dcg1, stronger effect = lower value)?
Answer: 0.918 (active)

Question: And the normalized growth (locus YJL092W, strain hpr5, stronger effect = lower value)?
Answer: 0.876 (active)

Question: What about the normalized growth (locus YJL095W, strain BCK1 (second series), stronger effect = lower value) of the same molecule?
Answer: 0.727 (active)

Question: What about the normalized growth (locus YJL095W, strain BCK1, stronger effect = lower value) of the same molecule?
Answer: 0.676 (active) and 0.932 (inactive)

Question: What about the normalized growth (locus YJL115W, strain asf1, stronger effect = lower value) of the same molecule?
Answer: 0.91 (inactive)

Question: What about the normalized growth (locus YJL129C, strain trk1, stronger effect = lower value) of the same molecule?
Answer: 0.8 (active)

Question: And the normalized growth (locus YJL134W, strain LCB3, stronger effect = lower value)?
Answer: 0.953 (inactive)

Question: And the normalized growth (locus YJL154C, strain vps35, stronger effect = lower value)?
Answer: 0.884 (active)

Question: And the normalized growth (locus YJL164C, strain tpk1, stronger effect = lower value)?
Answer: 0.798 (active)

Question: And the normalized growth (locus YJL166W, strain qcr8, stronger effect = lower value)?
Answer: 0.881 (active)

Question: And the normalized growth (locus YJL168C, strain set2, stronger effect = lower value)?
Answer: 0.938 (inactive)

Question: What about the normalized growth (locus YJL187C, strain SWE1 (second series), stronger effect = lower value) of the same molecule?
Answer: 0.896 (inactive)

Question: What about the normalized growth (locus YJL187C, strain SWE1, stronger effect = lower value) of the same molecule?
Answer: 0.88 (active)

Question: What about the normalized growth (locus YJR043C, strain POL32, stronger effect = lower value) of the same molecule?
Answer: 0.976 (inactive)
